Experimental findings from PubChem BioAssay AID489025 (Southern Research Specialized Biocontainment Screening …, 2010) are described below.

Structures are written as SMILES. Out of some 2,300 compounds screened, about 790 (34%) were called active. The rule behind the calls is not given here. Some of the results follow. Entries with a potency or affinity are not part of this list.

The assay can be described thus: THP-1 cell cytotoxicity, dose response, cytotoxicity control for non-replicating M. tuberculosis project (AID 489025). The following applies: THP-1 cell viability; series mostly up to 40 µM.
Take `CC1(C)CC(=O)C(C2NCCc3ccccc32)=C(O)C1` (stereo unspecified): the result was inactive.

With `C/C(CC(=O)Nc1ccc(C)c(Cl)c1)=N\NC(=O)c1ccco1`, the call was inactive.

Consider `CCOC(=O)c1cc(COc2cc(Cl)cc(Cl)c2)on1`, for which the call was inactive.

Consider `Cc1nc2ccc(NC(=O)c3ccc([N+](=O)[O-])cc3[N+](=O)[O-])cc2s1`, for which the compound was classed as inactive.

For the compound `CCOc1ccc(NC(=O)CCC(=O)N/N=C/c2ccc([N+](=O)[O-])s2)cc1`, the call was inactive.

Regarding `COc1cccc2cc(C(=O)NCc3ccc(F)cc3)c(=N)oc12`, the outcome was inactive.

For the compound `CC1Cc2cc(/C=C3/SC(=S)NC3=O)ccc2O1` (stereo unspecified), the compound was called inactive.

As for `CC(C)(O)C#Cc1ccc(C(=O)Nc2ccc3c(c2)OCO3)s1`, the compound was called inactive.

Regarding `CC(C)n1c(=S)[nH]c2ccccc2c1=O`, the outcome was inactive.

`CCC(C)(C)NC(=O)c1ccc(Br)o1`: the result was inactive.

As for `O=C(Nc1ccccc1)c1ccc(Br)o1`, the call was inactive.

With `O=C(NNc1ccc([N+](=O)[O-])cc1)c1ccccc1Cl`, the compound was classed as inactive.

Consider `O=C(O)c1ccccc1C(=O)NNc1ccc(F)cc1`, for which the compound was called inactive.

As to `COc1ccc(C(=O)NN/C(C)=C/C(=O)c2ccccc2)cc1`, the call was inactive.

For the compound `O=C(O)c1ccccc1C(=O)NNc1ccc(Cl)cc1`, the result was inactive.

Consider `CCOC(=O)COc1ccc(C(=O)NC2CCCCC2)cc1`, for which the outcome was inactive.

Regarding `O=C(COC(=O)C1CCCCC1)Nc1ccccc1OC(F)F`, the result was inactive.

For `NC(=O)/C(=N\OC(=O)c1ccco1)c1nc(-c2ccc(Br)cc2)cs1`, the compound was classed as inactive.

As to `O=C(OCc1cccc(F)c1)c1ccc2c(=O)n3c(nc2c1)CCC3`, the compound was classed as inactive.

Consider `Cc1ccc(/C=C2/C(=O)NC(=O)N(CCc3ccc(F)cc3)C2=O)s1`, for which the result was inactive.

On to `Cc1ccc(NC(=O)CN(C)C2CCCCC2)cc1Br`, for which the compound was classed as inactive.

Turning to `O=C(OCCCCN1C(=O)c2ccccc2C1=O)c1ccc(Br)o1`, the result was inactive.

For `Nn1c(SCCOc2ccc(Cl)cc2)nnc1-c1cccnc1`, the outcome was inactive.

Take `O=C(Nc1nc2ccccc2n1CCN1CCCC1)c1ccc(Cl)cc1`: the outcome was inactive.

With `Cc1ccc(CC(=O)Nc2ccc(Cl)cn2)cc1`, the compound was classed as inactive.

`Cn1[nH]c(-c2ccccc2)c(/C=N/O)c1=O`: the outcome was inactive.

As to `Clc1ccc(Cc2nnc(-c3cccs3)o2)cc1`, the call was inactive.

As to `c1cncc(-c2noc(CC3CCCCC3)n2)c1`, the compound was called inactive.

For the compound `CCOC(=O)C(=NCCOC)NNc1cc(Cl)ccc1Cl`, the compound was called inactive.

Regarding `CCOc1cccc2cc(C(=O)NCc3ccccc3)c(=N)oc12`, the result was inactive.

Take `CCc1c(C)c2ccc(OCC(=O)OC)cc2oc1=O`: the outcome was inactive.

As for `Cc1cccc2nc(-c3cccnc3)c(NCCC(C)C)n12`, the compound was classed as inactive.

As to `CSc1nn(-c2ccc(C(=O)OCC(=O)NC(=O)NC(C)C)cc2)c(=S)s1`, the call was inactive.

As to `CC(=O)Oc1c(-c2ccco2)oc2ccccc2c1=O`, the compound was classed as inactive.

For the compound `CCOC(=O)COn1c(-c2cccc(Cl)c2)nc2ccc([N+](=O)[O-])cc21`, the compound was called inactive.

Turning to `O=c1c2c([N+](=O)[O-])cc([N+](=O)[O-])cc2sn1-c1ccc(Br)cc1`, the outcome was inactive.

With `N/C(=N\OC(=O)c1cccc(Br)c1)c1ccc([N+](=O)[O-])cc1`, the compound was called inactive.

On to `O=C(Oc1cccc([N+](=O)[O-])c1)c1ccc2c(=O)n3c(nc2c1)CCC3`, for which the outcome was inactive.

In the case of `O=[N+]([O-])c1ccc2nc(SCc3cn4cc(Cl)ccc4n3)[nH]c2c1`, the call was inactive.

Take `O=c1c2cc(Cl)ccc2nc(-c2ccccc2Cl)n1O`: the compound was called inactive.

`Cc1nc2ccc(Cl)cc2nc(C)/c1=N\O`: the outcome was inactive.

Turning to `CC(=O)c1cc2c(ccc3ccccc32)oc1=O`, the result was inactive.

`CCOc1ncccc1C(=O)OCC(=O)N1CCc2ccccc21`: the compound was called inactive.

Take `C=C(C)C1CC=C(C)/C(=N/NC(=O)CNc2ccc(OCC)cc2)C1` (stereo unspecified): the call was inactive.

Consider `CC(C)OC(=O)c1c2c(n3ccccc13)C(=O)c1ccccc1C2=O`, for which the call was inactive.

Take `COc1cc(C(=O)ON=C2C=C(C)C(=O)C(C)=C2)cc(OC)c1OC`: the result was inactive.

Regarding `Cc1nn2c(NCCN(C)C)c3c(nc2c1-c1ccccc1)CCCC3`, the outcome was inactive.

For the compound `COc1ccc(CCNc2cc(-c3ccccc3)nc3ncnn23)cc1`, the outcome was inactive.

As for `O=C(OCn1nnc2ccccc2c1=O)c1ccc(Br)o1`, the result was inactive.

`COc1cccc(C(=O)OCn2nnc3ccccc3c2=O)c1OC`: the compound was classed as inactive.

Take `Cc1cccc(Cn2ccc(NC(=O)c3ccc4c(c3)OCO4)n2)c1`: the result was inactive.

With `Cc1ccc(NC(=O)COC(=O)CCc2c[nH]c3ccccc23)cc1[N+](=O)[O-]`, the outcome was inactive.

For `O=C(NCCC1=CCCCC1)c1ccc(F)cc1`, the outcome was inactive.

Take `Cc1ccc(NC(=O)CNc2ccc(OC(C)C)cc2)cc1`: the outcome was inactive.

For `Cc1ccc(NC(=O)COCC(=O)Nc2ccc(C)cc2)cc1`, the result was inactive.

With `COc1ccc(C(=O)C2CCCN(C(=O)c3ccc(CSC)o3)C2)cc1F` (stereo unspecified), the result was inactive.

As for `CSc1ccc(C(=O)C2CCCN(Cc3cc4ccccc4[nH]3)C2)cc1` (stereo unspecified), the outcome was inactive.

Consider `COC(=O)c1ccccc1NC(=O)C1CC(c2ccc(F)cc2)=NO1` (stereo unspecified), for which the result was inactive.

On to `CC(=O)OCCN(C)c1cc(SC(C)C)c2nonc2c1[N+](=O)[O-]`, for which the call was inactive.

With `CCCNC(=O)COC(=O)c1cc2c(=O)n3ccccc3nc2s1`, the compound was called inactive.

Regarding `Cc1csc(=Nc2cccnc2)n1CC1CCCCC1`, the result was inactive.

Take `Cc1ccc2c(CC(=O)OCC(=O)Nc3ccc(Cl)cn3)coc2c1`: the outcome was inactive.

Regarding `O=C(Oc1ccccc1)c1cc2ccccc2o1`, the call was inactive.

Turning to `CCc1ccc(OCCCC(=O)Nc2nccs2)cc1`, the call was inactive.

As to `COc1ccc(NC(=O)CO/N=C2/CCCc3nonc32)c(OC)c1`, the compound was called inactive.

As for `O=C(Oc1cccc2cccnc12)c1cccc([N+](=O)[O-])c1`, the result was inactive.

`O=C(Oc1cccc2cccnc12)c1cccc(-n2cnnn2)c1`: the compound was classed as inactive.

Turning to `O=C(Oc1ccccc1Cl)c1ccc2c(=O)n3c(nc2c1)CCC3`, the compound was classed as inactive.

Turning to `Cc1cc(C(=O)COc2cccc3cccnc23)c(C)n1C`, the compound was called inactive.

`S=c1[nH]c2ccccc2o1`: the call was inactive.

Regarding `O=C1CC(N2CCN(Cc3ccccc3)CC2)C(=O)N1CCc1ccccc1` (stereo unspecified), the result was inactive.

In the case of `O=C1C=CC(=O)N1N(c1ccccc1)c1ccccc1`, the call was inactive.

With `Cc1c(C(=O)NNC(=O)c2csc(N3CCOCC3)n2)oc2ccccc12`, the compound was classed as inactive.

Consider `COC(=O)C1=C(C(=O)OC)C(c2cc(Cl)ccc2O)c2sc(=O)[nH]c2S1` (stereo unspecified), for which the call was inactive.

As for `O=c1oc2ccccc2c2c1nnn2CCO`, the outcome was inactive.

As to `Clc1cccc(-c2ccc(CNCc3ccccn3)o2)c1`, the result was inactive.

In the case of `c1ccc(-c2nc(NCCCn3ccnc3)c3ccccc3n2)cc1`, the outcome was inactive.

As to `Cc1ccc(-c2cc(C(F)(F)F)n3nc(C(=O)NCCCn4ccnc4)cc3n2)cc1C`, the result was inactive.

Take `Fc1ccc(-c2ccc(CNCc3ccccn3)o2)cc1Cl`: the outcome was inactive.

Consider `Clc1ccc(-c2ccc(CNCc3ccccn3)o2)cc1`, for which the compound was called inactive.

Take `O=C(NCCC1=CCCCC1)c1ccc(Br)o1`: the outcome was inactive.

Turning to `CC(=O)c1cccc(NC(=O)C2COc3ccccc3O2)c1` (stereo unspecified), the compound was called inactive.

Turning to `CCCc1cc(=O)n2[nH]c(C)c(-c3ccccc3)c2n1`, the compound was called inactive.

For the compound `Cc1ccc(C(=O)CCNc2ccc(Br)cc2)o1`, the call was inactive.

As for `CC(=O)n1cc(/C=C2/N=C(c3ccccc3)OC2=O)c2ccccc21`, the compound was called inactive.

In the case of `CCCOC(=O)c1ccc(-c2ccc(C=O)o2)cc1`, the call was inactive.

In the case of `Cc1cccc(C)c1N1C(=O)CC(N2CCSCC2)C1=O` (stereo unspecified), the compound was classed as inactive.

In the case of `Cc1ccc(-c2noc(CCC(=O)Nc3cccc(C#N)c3)n2)cc1`, the call was inactive.

For `CCCOC(=O)c1ccc(NC(=O)Cc2cccs2)cc1`, the compound was classed as inactive.

In the case of `CCOC(=O)N/N=C\c1ccc([N+](=O)[O-])s1`, the compound was called inactive.

`COC(=O)N/N=C/c1ccc([N+](=O)[O-])s1`: the compound was called inactive.

`O=C(COC(=O)c1cccc([N+](=O)[O-])c1)NCc1cccs1`: the compound was called inactive.

`C/C(Cn1nnc([N+](=O)[O-])n1)=N\NC(=O)c1ccncc1`: the result was inactive.

In the case of `Brc1c(CSc2nncc3ccccc23)nc2ccccn12`, the call was inactive.

Take `CCN(CC)c1ccc2cc(C(=O)NCc3ccc(F)cc3)c(=N)oc2c1`: the outcome was inactive.

As for `O=c1oc2ccccc2nc1/C=C(\O)c1ccc(Br)cc1`, the compound was called inactive.

With `C/C(=N/NC(=O)c1ccco1)c1ccc(Br)s1`, the call was inactive.

Turning to `CC(C)(C)NCC1(CO)SC(N)=NC1=O` (stereo unspecified), the result was inactive.

For `O=C(C/C=N\OCc1ccc([N+](=O)[O-])cc1)Nc1ccc(F)cc1F`, the compound was classed as inactive.

Take `COc1n[nH]c(C(=O)Nc2cc(F)ccc2C)c1[N+](=O)[O-]`: the outcome was inactive.

As to `CCc1cc2c3c(c1)C(C)CC(C)(C)N3C(=O)/C2=C1\SC(=O)NC1=O` (stereo unspecified), the outcome was inactive.

`O=C(COC(=O)COc1ccc(Nc2ccccc2)cc1)NCc1ccco1`: the result was inactive.

As for `COC(=O)CC(=O)N1CCN(c2ccc(Cl)c(Cl)c2)CC1`, the call was inactive.

As for `COc1ccccc1N1CCN(C(=O)c2ccc([N+](=O)[O-])s2)CC1`, the compound was classed as inactive.

`CC(C)(C)c1ccc(OCCCC(=O)NC2=NCCS2)cc1`: the result was inactive.

For the compound `COc1cc(C=O)ccc1OCCOCCOc1ccc(Cl)cc1`, the call was inactive.

In the case of `O=C1/C(=C\c2ccco2)SC(=S)N1c1ccc(O)cc1`, the call was inactive.

As to `CCOc1cc(C=O)cc(N=Nc2cccc([N+](=O)[O-])c2)c1O`, the outcome was inactive.

For the compound `O=C(Oc1ccccc1)c1cccc(COC(=O)c2cnccn2)c1`, the result was inactive.

Regarding `CCOC(=O)C1CSC(CC(=O)Nc2ccc(Cl)c(Cl)c2)C(=O)N1` (stereo unspecified), the compound was called inactive.

On to `CC(C)(C)NC(=O)C(=O)NNC(=O)COc1ccc(Br)cc1`, for which the call was inactive.

In the case of `CC(/C=C/c1ccccc1)=N\NC(=O)c1ccc2c(c1)OCCO2`, the result was inactive.

`O=C(N/N=C\C=C\c1ccco1)c1cncc(Br)c1`: the result was inactive.

With `CCC(=O)c1ccc(OC(=O)c2ccc(Br)o2)cc1`, the outcome was inactive.

As for `Cc1cc(C)n2[nH]c(=O)c(N=Nc3cccc(Cl)c3)c2n1`, the call was inactive.

Turning to `Clc1ccc2c(N3CCCC3)ccnc2c1`, the call was inactive.

In the case of `Cc1ccc2[nH]c(C)c(CCNC(=O)c3cc4cc([N+](=O)[O-])ccc4oc3=O)c2c1`, the compound was called inactive.

Turning to `CCc1ccc(OCCCC(=O)NCc2ccco2)cc1`, the compound was classed as inactive.

On to `O=C(COc1ccc([N+](=O)[O-])cc1)NNC(=O)c1cccs1`, for which the compound was classed as inactive.

`COc1ccc(OCCOC(=O)c2cccs2)cc1`: the call was inactive.

For `CCCOC(=O)c1ccc(OC(=O)c2ccco2)cc1`, the compound was called inactive.
